Screening data (PubChem)
IL1B secr inh: inflammasome signaling inhibition, IL-1 beta readout | THP-1 LPS/ATP IL-1B secretion, AlphaLISA, 16 h; stronger effect = lower value | activity change, % at 57.5 µM | 360,000 compounds, 4.7% hits; in the data active means activity change below about -50%; inconclusive means mostly about -30% to -49%
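Secreted IL-1B measured by AlphaLISA bead assay after 16 h compound exposure of THP-1 cells; compounds (final up to 57.5 uM) added 1 h before LPS (250 ng/mL) and ATP (1.25 mM) stimulation; lower signal means less secretion.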
TDP1 cell CPT: growth inhibition of DT40 Tdp1-/-;hTDP1 cells with camptothecin (screen for TDP1 inhibitors); chicken DT40 Tdp1-/-;hTDP1 cells + 20 nM CPT, ATP luminescence, 48 h; Potency, µM (highest dose often 46.2 µM), actives largely listed as inhibitors; 420,000 compounds, 12% hits; AID 686979; further: nearly all actives have a fitted effect of over 55% in size
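Cell growth measured by CellTiter-Glo luminescence after a minimum 48 h, 37 C compound exposure with 20 nM CPT in Tdp1-knockout DT40 cells stably expressing hTDP1, seeded 400/well; qHTS titration format.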
HT1080 IDH1KD tx: kills HT-1080 cells with IDH1 knockdown; HT-1080 IDH1 knockdown viability, ATP luminescence, 48 h; Potency, µM (series often up to 46.1 µM), actives largely listed as cytotoxic; 360,000 compounds, 2% hits
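Knockdown cells (IDH1KD HT-1080) received compounds 2 h after plating at 750 cells/well and were kept 48 h at 37 °C in 5% FBS RPMI. A CellTiter-Glo luminescence read gave % activity for curve fitting.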
DT40 TDP1 no CPT: qHTS for Inhibitors of human tyrosyl-DNA phosphodiesterase 1 (TDP1): qHTS in cells in absence of CPT; DT40 Tdp1-/- hTDP1 cells, no CPT, ATP luminescence, 48 h; Potency, µM (titrated, usually from 46.2 µM), most hits filed as inhibitors; 420,000 compounds, 15% hits; AID 686978, 2013; further: nearly all actives have a fitted effect of over 55% in size
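Compound effects on proliferation are scored in DT40 Tdp1-/-;hTDP1 cells in the absence of CPT. ATP levels (CellTiter-Glo luminescence) are recorded after a ≥48 hr, 37 °C incubation.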
HT1080-NT tox: kills 2HG-producing HT-1080-NT fibrosarcoma cells | Potency, µM (highest dose often 46.1 µM), hits mostly cytotoxic | 360,000 compounds, 1.6% hits | HT-1080-NT fibrosarcoma viability, CellTiter-Glo ATP luminescence, 48 h;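 further: NT is the 2HG producing partner of a matched IDH1 knockdown line; nearly all actives have a fitted effect of over 55% in size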
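A 48-hour cytotoxicity screen used HT-1080-NT cells plated 2 hours before compound delivery. ATP-based CellTiter-Glo luminescence measured viability, normalized to DMSO and no-cell controls.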
Of the large screens only hits and unclear results are named; the others gave an inactive call; ! = not active in a repeat. This is a sample that favours compounds with a hit; in the whole collection about 19% have one here. Unless noted, the call rests on the fitted dose curve; in most records, active means well fitted curve in the direction sought with a large enough effect; inconclusive means small, poorly fitted or top-dose-only effect, or another doubt; inactive means no such curve, though single readings can be large; an effect the other way counts as inactive or inconclusive.

CCn1c(=O)cc(OCC(=O)N2CCN(c3ccc(C(C)=O)cc3)CC2)c2ccccc21	none (no result: IL1B secr inh, HT1080 IDH1KD tx, HT1080-NT tox)
Clc1ccc(-c2ccc(/C=N/Nc3cc(N4CCOCC4)nc(N4CCOCC4)n3)o2)cc1	IL1B secr inh inconclusive, HT1080 IDH1KD tx inconclusive, DT40 TDP1 no CPT 16.4µM, HT1080-NT tox inconclusive
O=C(Nc1ccccc1)Nc1nnc(Cc2ccccc2F)s1	none
CCCCCCSc1ccc([C@@H]2[C@@H]3C(=O)N(CC)C(=O)[C@@H]3[C@]3(C(=O)OC)CCCCN23)cc1	TDP1 cell CPT 18.4µM, DT40 TDP1 no CPT 20.6µM
CC(C)CN(C(=O)Cn1c(Cl)nc2c1c(=O)n(C)c(=O)n2C)C1CCS(=O)(=O)C1 (centres undefined)	none
COC(=O)c1ccc(C23CC4(C2)[C@H](CN(Cc2ccc(C(F)(F)F)cc2)[C@@H]4c2ccccc2)C3c2ccccc2)cc1 (some centres undefined)	TDP1 cell CPT 7.3µM, DT40 TDP1 no CPT 4.1µM
CCc1ccc(NC(=O)N2CCN(c3ccc(F)cc3)CC2)cc1	TDP1 cell CPT inconclusive, DT40 TDP1 no CPT 26µM
Cc1ccc(F)cc1CNC(=O)c1cc(COc2ccc3ncccc3c2)on1	TDP1 cell CPT 4.1µM, DT40 TDP1 no CPT 10µM
COc1cc(OC)cc(-c2c(C#Cc3ccsc3)c3cc(-c4cccc5[nH]cc(C=O)c45)ccc3n2C)c1	TDP1 cell CPT inconclusive, DT40 TDP1 no CPT inconclusive
Cc1ccc(S(=O)(=O)N2CCOCC2)cc1NC(=O)CSc1ccc(Cl)cc1	TDP1 cell CPT inconclusive, DT40 TDP1 no CPT inconclusive
COc1ccc(CC2(CO)CCN(S(=O)(=O)c3sccc3C)CC2)cc1	TDP1 cell CPT 26µM, DT40 TDP1 no CPT inconclusive
CN(C)CCOc1ccc2c(c1)C(=O)C(=Cc1ncc([N+](=O)[O-])n1C)C2	IL1B secr inh -51, TDP1 cell CPT 0.15µM, HT1080 IDH1KD tx 6.5µM, DT40 TDP1 no CPT 0.13µM, HT1080-NT tox 23µM
C=CC[C@@H](CC(=O)N(CCO)Cc1ccccc1)C(=O)N[C@@H](COC(=O)[C@H](CC=C)CC(=O)OC(C)(C)C)Cc1c[nH]c2ccccc12	IL1B secr inh -72, TDP1 cell CPT inconclusive, HT1080 IDH1KD tx inconclusive, DT40 TDP1 no CPT inconclusive, HT1080-NT tox inconclusive
CN(C)S(=O)(=O)c1ccc(Cl)c(NC(=O)CN2CCN(c3ccccn3)CC2)c1	TDP1 cell CPT inconclusive, DT40 TDP1 no CPT 23µM
Cc1ccc(OCc2cc(C(=O)NC(C)Cc3cccc(C)n3)no2)cn1 (centres undefined)	TDP1 cell CPT 13µM, DT40 TDP1 no CPT 7.3µM
COc1ccc(/C(O)=C(\C#N)c2nc3ccccc3n2C)cc1OC	none
CCN(c1ccc(OC)cc1)S(=O)(=O)c1nnc(NC(=O)c2ccco2)s1	IL1B secr inh inconclusive
O=S(=O)(c1cccs1)N1CCCCC1	none
Cc1cc(C)c2nc3sc(C(=O)N4CCOCC4)c(N)c3cc2c1	TDP1 cell CPT 0.58µM, HT1080 IDH1KD tx 0.052µM, DT40 TDP1 no CPT 0.21µM, HT1080-NT tox 0.21µM
COc1ccc(-c2c(C)nn(-c3ccccc3)c2N)cc1OC	none
O=C1C=C(c2ccccc2Oc2ccccc2)C[C@@H](c2ccc3c(c2)OCO3)C1	IL1B secr inh -58.0, TDP1 cell CPT 16.4µM, DT40 TDP1 no CPT inconclusive
COc1ccc(C)cc1NC(=O)Cn1cc(S(=O)(=O)Cc2ccccc2Cl)c2ccccc21	TDP1 cell CPT inconclusive, DT40 TDP1 no CPT 20.6µM (no result: IL1B secr inh, HT1080 IDH1KD tx, HT1080-NT tox)
Cc1[nH]c(C)c(S(=O)(=O)N2CCN(c3cccc(Cl)c3)CC2)c1C(=O)N1CCCCC1	TDP1 cell CPT 20.6µM, DT40 TDP1 no CPT 20.6µM
CC(C)=CCC/C(C)=C/CC/C(C)=C/CC/C(C)=C/CC1=C(C)C(=O)c2ccccc2C1=O	TDP1 cell CPT 26.6µM!, DT40 TDP1 no CPT 23.7µM
C[C@H](NC(=O)c1ncn2c1C(=O)NC[C@@H]2C)C(=O)OC(C)(C)C	none
CN(C)c1ccc(-c2ccnc3c2CC(C)(C(=O)Nc2ccc4c(c2)OCO4)O3)cc1 (centres undefined)	none
CCN(CC)c1cc(NCCO)c([N+](=O)[O-])c2nonc12	none
CC(C)(C)Cc1c(-c2ccc(C#N)cc2)nc2ccc(Cl)cn12	TDP1 cell CPT inconclusive, DT40 TDP1 no CPT 16µM
O=C(CCc1ccc(S(=O)(=O)N2CCOCC2)cc1)Nc1ccc(F)c(F)c1F	TDP1 cell CPT inconclusive
[O-][n+]1onc2c3cc(-c4ccccc4)nnc3ccc21	DT40 TDP1 no CPT inconclusive
CN(C)/C=N/c1c(C#N)cnn1-c1ccccc1	none
CCOC(=O)c1ccc(NC(=S)N2CCN(S(C)(=O)=O)CC2)cc1	none
CCN(CC)c1ccc(NC(=O)c2cc(CN3CCCC3)on2)c(C)c1	TDP1 cell CPT 16µM, DT40 TDP1 no CPT 13µM (no result: IL1B secr inh, HT1080 IDH1KD tx, HT1080-NT tox)
C=CCc1c(C)nc2c(-c3ccccc3)cnn2c1N1CCOCC1	DT40 TDP1 no CPT inconclusive
NC(=O)c1ccsc1NC(=O)COC(=O)c1ccccc1F	none
COC(=O)c1ccccc1NC(=O)Cn1c(=O)n(-c2cccc(OC)c2)c(=O)c2c(C)c(C(=O)N(C)C)sc21	none (no result: IL1B secr inh, HT1080 IDH1KD tx, HT1080-NT tox)
O=C(c1nn2c(C(F)(F)F)cc(-c3cccs3)nc2c1Cl)N1CCCc2ccccc21	TDP1 cell CPT 16.4µM, DT40 TDP1 no CPT 11.6µM
